Source: PubChem BioAssay (National Center for Advancing Translational Sciences (NCATS))
Compounds with a hit are over-represented: about 2.5% of the library has one in this group of screens.
Cruzain inh noDet: cruzain (T. cruzi) inhibition without detergent; P25779; actives 2.3% (n = 200,000); AID 1476; purified cruzain, Z-FR-AMC fluorescence, no detergent; Potency, µM, inactives show max response, negative = inhibition, usual class: inhibitors;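 also: plate controls were enzyme without inhibitor for no effect and buffer without enzyme for full effect; nearly all actives have a fitted effect of over 40% in size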
Target sequence (P25779 123-467 limits assumed): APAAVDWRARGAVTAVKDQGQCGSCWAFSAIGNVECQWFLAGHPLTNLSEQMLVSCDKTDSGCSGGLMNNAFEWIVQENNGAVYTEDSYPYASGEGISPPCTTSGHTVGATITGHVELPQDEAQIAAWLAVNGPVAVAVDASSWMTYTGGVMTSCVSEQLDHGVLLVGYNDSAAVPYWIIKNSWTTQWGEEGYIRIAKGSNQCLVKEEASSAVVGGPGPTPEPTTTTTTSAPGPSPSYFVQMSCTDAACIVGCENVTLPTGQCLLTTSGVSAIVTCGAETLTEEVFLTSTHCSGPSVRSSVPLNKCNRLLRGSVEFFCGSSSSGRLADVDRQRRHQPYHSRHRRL
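Purified cruzain at 1.5 nM, pre-incubated 15 min with compound at room temperature in 100 mM sodium acetate pH 5.5, 5 mM DTT, 0.00005% Triton X-100. Reaction started with 2 uM Z-FR-AMC; AMC fluorescence increase over 60 s gives rate.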
Cruzain inh Det: blocks cruzain activity in presence of Triton detergent | AID 1478 | Potency, µM, without a hit: max response, negative = inhibition, usual class: inhibitors | purified cruzain, Z-FR-AMC fluorescence, 0.01% Triton | P25779 | actives 0.43% (n = 200,000);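 also: plate controls were neutral wells for no effect and buffer without enzyme for full effect; nearly all actives have a fitted effect of over 40% in size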
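Enzyme 1.5 nM, Z-FR-AMC 2 uM, NaOAc 100 mM pH 5.5, DTT 5 mM, Triton X-100 0.01%; 15 min RT compound preincubation; kinetic ex360/em450, 60 s delta.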
* hit, by the source's call; u = inconclusive. Calls follow the shape of the dose curve; as a rule, active = well fitted curve in the direction sought with a large enough effect; inconclusive = small, poorly fitted or top-dose-only effect, or another doubt; inactive = no such curve, though single readings can be large; an effect the other way counts as inactive or inconclusive. Potency is read from the fitted curve at half-maximal effect.

SMILES	Cruzain inh noDet	Cruzain inh Det
NCCc1nc2cccnc2n1-c1ccccc1	0%	1%
CCC(=O)Nc1cc(C(=O)OCc2ccc(C(=O)Oc3ccccc3)cc2)ccc1C	13µM*	-2%
CN1CCc2nc(SCC(=O)Nc3cccc(F)c3)c(C#N)c(-c3cccs3)c2C1	20µM*	0%
O=C1N/C(=N\N=C\c2cccs2)SC1Cc1ccc(Cl)cc1 (centres undefined)	2.5µM*	-6%
CCN(CC)CCCNC(=O)c1oc2c(c1C)-c1nn(Cc3ccc(Cl)cc3)cc1CC2	19%	-5%
COc1ccc(CN2C(=O)C(NC(=O)c3ccccc3OC)(C(F)(F)F)N=C2c2ccccc2)cc1 (centres undefined)	21%	-5%
COC(=O)c1ccccc1NC(=O)NCCc1c(C)nn(C)c1C	-3%	-1%
CCOc1ccc(NC(=O)CN2C(=O)C(c3ccccc3)=NC23CCCCCC3)cc1	20%	1%
CS(=O)(=O)Nc1ccc([N+](=O)[O-])cc1OC1CCCCC1	-5%	-4%
O=C(NNC(=O)c1cccs1)c1ccc(Br)o1	-15%	-19%
CCN(CC)C(=O)C1=C(C)Nc2nc3ccccc3n2C1c1ccc(Cl)cc1 (centres undefined)	1%	-4%
CCNC(=O)CC1C(=O)N(c2cccc(OC)c2)C(=O)N1Cc1ccc(OC)c(OC)c1 (centres undefined)	-5%	2%
CCCCOc1ccc(NC(=S)Nc2cc(C)nc(SCCCC)n2)cc1	25µM*	0%
CCCCOc1ccc(/C=C/C(=O)Nc2ccc([N+](=O)[O-])cc2C)cc1	25µM*	-1%
CSc1nsc(/C=C/Nc2ccc(C)cc2)c1C#N	3.2µM*	-1%
Cc1ccc(C(=O)C(C(=O)/C=C/c2ccccc2)=C2SCCCS2)cc1	25µM*	-8%
C#CCn1cc(/C=N/NC(=O)c2cc3ccccc3o2)c2ccccc21	-17%	-11%
COc1cc(OC)c(NC(=O)c2cc(CN3CCOCC3)on2)cc1Cl	8%	-3%
COC(=O)c1ccc(C23CC4(C2)[C@H](CN(C)[C@@H]4c2ccccc2)C3c2ccccc2)cc1 (some centres undefined)	1%	-4%
Cc1ccc(-c2[nH]nc3c2C(c2ccccc2OC(=O)N2CCOCC2)C(C#N)=C(N)O3)cc1 (centres undefined)	25µM*	2%
O=C(CSc1nc2c([nH]c3ccccc32)c(=O)n1-c1ccccc1)N1CCCc2ccccc21	-9%	0%
Cc1cc(NC(=O)CSc2nc3c(sc4ccccc43)c(=O)n2CCCN2CCOCC2)n[nH]1	-22%	-13%
O=C(CN1C(=O)COc2ccc(S(=O)(=O)N3CCCCCC3)cc21)Nc1cccc(Cl)c1	-6%	-6%
Cc1ccc(C(=O)N/C(=C/c2ccco2)C(=O)OCN2C(=O)c3ccccc3C2=O)cc1	0.4µM*	0.35µM*
COc1ccc(N/C=C\C(=O)c2ccc3c(c2)OCO3)cc1OC	3%	-7%
SMILES	Cruzain inh noDet	Cruzain inh Det
O=C(CCN1CCN(c2ccccc2F)CC1)Nc1ccccc1F	-3%	6%
CCCOc1ccc(-c2nn(-c3ccccc3)cc2/C=C2\SC(N)=NC2=O)cc1	u	0%
O=C1CCCc2cc(S(=O)(=O)NCC3CCC(C(=O)NCc4ccccc4Cl)CC3)ccc2N1 (centres undefined)	2%	-8%
Oc1[nH]c2ccccc2c1N=NC(=S)NCCc1ccccc1	1%	-11%
O=C(CSc1nc2c(c(=O)[nH]1)CCC2)Nc1ccccc1C(F)(F)F	-4%	-5%
O=C1OC(c2ccc3c(c2)OCO3)N(C(=O)c2ccc(Cl)c(Cl)c2)c2ccccc21 (centres undefined)	32µM*	-1%
O=C(c1cccn1-c1nnc(N2CCCCC2)s1)N1CCN(c2ccc(Cl)cc2)CC1	2%	-3%
CCOc1ccc(NC(=O)CSc2nc(C)cc(C)n2)cc1	1%	2%
Cc1ccc(C)c(NC(=O)CSc2nc(-c3ccccc3)c(C#N)c(=O)[nH]2)c1	2%	-3%
CC(=O)NCCNC(=O)CCCc1nnc2n(CC(C)C)c(=O)c3sccc3n12	15%	0%
O=C(O)c1ccc(NS(=O)(=O)c2ccsc2C(=O)O)c(O)c1	-5%	-1%
CC1(C)Oc2ccc(/C=C/C(=O)N3CCOCC3)c(O)c2C(N2CCOCC2)C1O (centres undefined)	2%	-8%
COc1ccc(OCCSCc2nnc(NC(=O)Nc3ccc(Cl)cc3)s2)cc1	13µM*	-2%
Cc1ccc(S(=O)(=O)C(CNC(=O)C(=O)NCc2ccc(Cl)cc2)c2cccs2)cc1 (centres undefined)	-20%	-3%
Cc1cc(=O)oc2c(CN(C)Cc3ccccc3)c(O)ccc12	u	20µM*
CCOc1ccc(-n2c(/C=C/c3cccc(F)c3)nc3cc(OC)c(OC)cc3c2=O)cc1	-2%	-1%
CC(C)NC(=O)C1CCN(C(=O)N2CC(C)Oc3ccccc32)CC1 (centres undefined)	3%	-3%
